These results are taken from ChEMBL document CHEMBL1201862, “PubChem BioAssay data set” (2004).

SMILES strings stand for the structures. Among all 400,000 compounds or so, about 2,100 (0.53%) were called active. Roughly 14% stayed inconclusive and do not appear here. The rule behind the calls is not given here. The list comes from a sample in which actives are over-represented; it also holds similar structures and randomly drawn compounds.

This assay deals with Ataxin-2 (Homo sapiens) (UniProt Q99700). Put plainly: qHTS for Inhibitors of ATXN expression. The assay is classed as functional.
Ataxin-2 (Homo sapiens), sequence (Q99700 whole entry): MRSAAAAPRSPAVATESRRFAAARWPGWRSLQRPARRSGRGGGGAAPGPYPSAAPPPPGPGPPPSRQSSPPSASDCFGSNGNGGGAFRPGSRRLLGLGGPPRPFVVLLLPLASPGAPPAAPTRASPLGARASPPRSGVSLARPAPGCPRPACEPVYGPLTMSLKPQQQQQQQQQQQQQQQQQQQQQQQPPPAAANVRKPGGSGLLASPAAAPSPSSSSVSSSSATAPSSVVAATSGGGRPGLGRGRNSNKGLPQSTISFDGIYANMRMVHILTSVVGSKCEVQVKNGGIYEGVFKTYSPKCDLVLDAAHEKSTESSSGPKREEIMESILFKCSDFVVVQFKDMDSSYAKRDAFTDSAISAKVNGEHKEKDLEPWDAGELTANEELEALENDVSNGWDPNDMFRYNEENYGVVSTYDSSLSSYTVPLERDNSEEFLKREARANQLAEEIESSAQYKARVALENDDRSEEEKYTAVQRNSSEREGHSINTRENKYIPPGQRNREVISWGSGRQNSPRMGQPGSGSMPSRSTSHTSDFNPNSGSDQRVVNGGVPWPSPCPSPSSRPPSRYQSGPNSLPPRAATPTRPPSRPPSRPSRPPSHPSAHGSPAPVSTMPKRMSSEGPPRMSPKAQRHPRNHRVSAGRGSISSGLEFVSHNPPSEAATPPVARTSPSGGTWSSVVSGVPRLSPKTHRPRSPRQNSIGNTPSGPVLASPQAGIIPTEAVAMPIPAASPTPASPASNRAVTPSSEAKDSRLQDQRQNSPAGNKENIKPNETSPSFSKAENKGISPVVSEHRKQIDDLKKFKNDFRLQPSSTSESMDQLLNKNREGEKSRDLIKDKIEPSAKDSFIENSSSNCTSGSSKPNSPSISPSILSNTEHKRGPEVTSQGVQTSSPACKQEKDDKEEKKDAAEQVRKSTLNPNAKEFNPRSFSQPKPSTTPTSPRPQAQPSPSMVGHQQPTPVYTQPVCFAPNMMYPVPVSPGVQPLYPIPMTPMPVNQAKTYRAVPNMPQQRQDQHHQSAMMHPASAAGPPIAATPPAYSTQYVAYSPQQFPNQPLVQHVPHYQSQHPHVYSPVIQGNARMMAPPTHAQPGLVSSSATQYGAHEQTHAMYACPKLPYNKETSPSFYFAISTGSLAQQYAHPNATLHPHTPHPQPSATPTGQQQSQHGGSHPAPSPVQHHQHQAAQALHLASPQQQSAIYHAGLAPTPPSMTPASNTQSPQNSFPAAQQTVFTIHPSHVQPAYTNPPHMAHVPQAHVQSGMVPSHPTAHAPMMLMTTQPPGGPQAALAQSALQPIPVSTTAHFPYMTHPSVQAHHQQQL
For the compound `COc1ccccc1-c1ccc(/C=C2\C=CC(=O)O2)o1`, the Potency result is “inactive”. The same measure for `CCc1ccc(/C=C2\Oc3c(ccc(O)c3CN3CCN(CCO)CC3)C2=O)cc1`: “inactive”; for `O=C(CCCn1c2ccccc2c(=O)c2ccccc21)Nc1cccc(Cl)c1`: “inactive”. The same measure for `CC(C)(C)C1CCC(CN2C(Nc3ccccc3)=NC[C@@H]2Cc2ccccc2)CC1` (some centres undefined): 25.1 µM (active). For `CCc1ccc(C(=O)Cn2ccsc2=N)cc1` the value was “inactive”; for `CCN(CC)c1ccc2cc(C(N)=O)c(=N)oc2c1`, “inactive”.

Consider `Nc1ncn([C@H]2O[C@@H](CO)[C@@H](O)[C@@H]2O)c(=O)n1`, for which the Potency was 5.01 µM (active). The same measure for `COc1cc(OC)cc(N2C(=O)CSCC2=O)c1`: “inactive”. For `Cn1cc(/C=N/Nc2ccccc2)c2ccccc21` the value was “inactive”. The same measure for `COc1ccc(NC(=O)CON=CC(=O)Nc2ccc(C)cc2)c(OC)c1`: “inactive”. For the compound `O=C(Nc1nc2c(s1)CN(Cc1ccccc1)CC2)C1CCC1`, the Potency result was “inactive”. For `Cc1ccc(C(=O)c2c(C)oc3c2C(=O)C(=O)c2ccccc2-3)cc1` the value was 39.8 µM (active); for `CCN(CC)c1ccc(/C=c2\sc3nc4ccccc4n3c2=O)c(O)c1`, “inactive”.

Consider `CCCCCCn1c(=O)n2n(c1=O)[C@@H]1CN(S(=O)(=O)c3ccc(C)cc3)C[C@]1(O)[C@@H](OC(=O)NCC1CCCCC1)C2`, for which the Potency is 31.6 µM (active). The same measure for `OCCCc1nc2n(n1)C(c1ccccc1)C=C(c1ccccc1)N2` (centres undefined): “inactive”; for `COc1cccc2c1C(=O)C=C(C)C2=O`: “inactive”. For `COc1cccc(C2C=C(c3ccc(Br)s3)Nc3ncnn32)c1OC` (centres undefined), the Potency result is “inactive”.

As for `COCCN=C(NS(=O)(=O)c1cccs1)c1ccccc1Cl`, the Potency entry is “inactive”. As for `CCOc1ccc(-n2c(C)cc(/C=N/NC(=O)C(N)=O)c2C)cc1`, the Potency result is “inactive”. In the case of `Cc1ccccc1CS(=O)(=O)c1ncc(Cl)c(C(=O)Nc2ccc(F)cc2)n1`, the Potency was 10 µM (active). In the case of `COc1c2ccccc2nc2ccccc12`, the Potency entry is “inactive”. As to `Cc1cc(C)n(-c2nc(NCCCN(C)C)c3c4c(sc3n2)CCCC4)n1`, the Potency was 25.1 µM (active). Regarding `COc1ccccc1[C@@H]1C(c2ccc(F)cc2)=NN(c2ccccc2)[C@H]1C(=O)N1CCOC1=O`, the Potency result was “inactive”. For `COc1ccc(CCNC2=CC(=O)N(c3ccc(F)cc3)C2=O)cc1` the value was “inactive”; for `Cc1cccn2c(=O)c(C=O)c(N3CCCCC3)nc12`, “inactive”; for `O=C(N=Nc1c(O)[nH]c2ccc(Br)cc12)c1ccccc1-n1cccc1`, 17.8 µM (active). For `COc1cc(C(=O)N/N=C/c2sc(N3CCOCC3)nc2-c2ccccc2)cc(OC)c1OC` the value was “inactive”. The same measure for `N=c1c(C(=O)NCC2CCCO2)cc2c(=O)n3ccccc3nc2n1Cc1ccccc1Cl` (centres undefined): “inactive”. On to `CCN1/C(=C/C=C/c2oc3ccc(-c4ccccc4)cc3[n+]2CC)Oc2ccc(-c3ccccc3)cc21`, for which the Potency was 29.9 µM (active). The same measure for `CCOC(=O)Cc1csc(NS(=O)(=O)c2ccc(SC)cc2)n1`: “inactive”; for `COC(=O)c1nc2n(n1)C(c1cc(OC)ccc1OC)C=C(c1ccc(Br)cc1)N2` (centres undefined): “inactive”; for `Cc1ccc(NC(=O)C2CCC(C(C)(C)C)CC2)cc1S(=O)(=O)N1CCOCC1` (centres undefined): 31.6 µM (active).

In the case of `O=C1CSC(=S)N1N=Cc1cccc(OCc2ccccc2)c1`, the Potency result was “inactive”.

`Cc1n[nH]c(C)c1N1C(=O)c2cccc3c(Br)ccc(c23)C1=O`: the Potency result was “inactive”. The same measure for `Brc1ccc2nc(-c3cccs3)c(NCC3CCCO3)n2c1` (centres undefined): “inactive”; for `CCN(CC)c1ccc(/C=N\NC(=O)c2cccc3cc[nH]c23)cc1`: “inactive”. On to `COc1ccc2c(c1)C(=NN)c1cc(OC)ccc1-2`, for which the Potency is 31.6 µM (active).

On to `COc1ccc(CNC(=O)COC(=O)c2ccc(C)c(S(=O)(=O)N3CCOCC3)c2)cc1OC`, for which the Potency entry is “inactive”. The same measure for `CCCCCc1c(-c2ccc(OC)cc2)ncn1CCc1ccccc1OC`: 31.6 µM (active); for `CN1CCN(c2ccccc2NC(=S)NC(=O)c2cc3ccccc3o2)CC1`: 39.8 µM (active). For `CSc1ccc(CN(C)CC(=O)Nc2ccc(C)cc2Br)cc1` the value was “inactive”. In the case of `CC(OC(=O)c1ccc([N+](=O)[O-])s1)C(=O)NC1CCCCC1C` (centres undefined), the Potency result is “inactive”. For `COc1ccc(C(=O)Nc2ccc3ccccc3c2)c(OC)c1` the value was “inactive”. For `COc1ccccc1Nc1c2ccccc2nc2ccccc12` the value was “inactive”; for `COc1ccc(C2C3=C(CCCC3=O)N(CC(=O)O)C3=C2C(=O)CCC3)cc1Br`, “inactive”; for `c1ccc(CNc2nc(NCc3ccccc3)c3ccccc3n2)cc1`, 39.8 µM (active). Turning to `CC(C)(C)c1cc(C(=O)NNc2cccc(Cl)c2)n(Cc2ccccc2)n1`, the Potency entry is “inactive”. For `Cc1cccc2c1-c1sc(C(=O)Nc3nccs3)cc1CO2` the value was “inactive”; for `CC(=O)Nc1ccc(C2=NN(c3ccccc3)C(c3cccs3)C2)cc1` (centres undefined), “inactive”; for `CCCCCCN1C[C@@H](n2cc(COC(=O)c3ccccc3)nn2)[C@H](O)C[C@@H]1c1ccc(C)cc1`, 22.4 µM (active). The same measure for `CCCCCc1cc(=O)oc2c(C(CCN3CCCC3)c3cc(OC)c(OC)c(OC)c3)c(OC)cc(OC)c12` (centres undefined): 35.5 µM (active); for `COc1ccccc1CNC(=O)CN1C(=O)c2cccc(N)c2C1=O`: “inactive”. The same measure for `CCSc1nnc(NC(=O)CN2C(=O)C3CC=CCC3C2=O)s1` (centres undefined): “inactive”. As for `Cc1ccc(S(=O)(=O)NC(C(=O)Oc2cc3oc(=O)cc(C)c3cc2Cl)C(C)C)cc1` (centres undefined), the Potency entry is “inactive”.

For the compound `COc1cc(/C=C/C(=O)OCC(=O)N2CCC(Cc3ccccc3)CC2)ccc1O`, the Potency entry was “inactive”. With `CCOC(=O)N1CCN(Cc2nc3ccc([N+](=O)[O-])cc3c(=O)n2-c2cccc(OC)c2)CC1`, the Potency result was “inactive”.

Take `Oc1ccc(NCc2cccc(OCc3ccccc3)c2)cc1`: the Potency is 28.2 µM (active). The same measure for `Cc1cc2nc3ccc(N(C)C)cc3nc2cc1N`: 25.1 µM (active); for `Cc1ccc2sc(N(CCCN(C)C)C(=O)c3ccc(S(=O)(=O)N(C)Cc4ccccc4)cc3)nc2c1C`: 31.6 µM (active).

In the case of `O=C(Cc1csc(Nc2nc(S)nc3ccccc23)n1)NCCCN1CCN(c2cccc(Cl)c2)CC1`, the Potency entry is “inactive”.

For `CCN(CC)C1=CC2=CC(=C(C#N)C#N)CCC2CC1` (centres undefined), the Potency result was “inactive”. For `COc1ccc(/C=C2\Oc3cc(OCC(=O)N4CCC(C(=O)O)CC4)ccc3C2=O)c(OC)c1` the value was “inactive”; for `COCCCN=C(S)NCCNc1nc2c(C)c(C)ccc2cc1C#N`, “inactive”; for `C=C(C(=O)c1ccccc1)C(C)CC(=O)c1ccccc1` (centres undefined), 15.8 µM (active). For `COCc1cc(O)nc(-c2ccc(C(F)(F)F)cc2)n1` the value was “inactive”; for `COCCN(CC(=O)NC1CCCCC1)C(=O)/C=C/C(=O)c1ccc(OC)cc1O`, 23.8 µM (active); for `COc1ccccc1N1CCN(c2nc(CNC(=O)c3ccc4c(c3)OCO4)nc3ccccc23)CC1`, 28.2 µM (active). For `O=C(C[n+]1ccccc1)NN=Cc1cc(Br)cc(Br)c1O` the value was “inactive”. As to `Cc1ccc(Cn2c(C(=O)O)c(CNCc3ccc(OC(C)C)cc3)c3ccc(C)cc32)cc1`, the Potency was 35.5 µM (active). For `CN(C)CCN(C(=O)C1CCCCC1)c1nc2cc3c(cc2s1)OCCO3` the value was “inactive”. The same measure for `CN(CC(=O)Nc1ccc(Cl)cc1)C(=O)COc1ncnc2ccccc12`: “inactive”; for `COc1ccc(N2CCN(c3cc(C)c4cccc(C)c4n3)CC2)cc1`: “inactive”. For `O=c1c(O)c(-c2cccs2)oc2ccccc12` the value was “inactive”; for `CCN1C(=O)c2ccc(C(=O)Nc3cccc(C(=O)O)c3)cc2C1=O`, “inactive”. On to `Brc1cc(Br)c2nc(-c3ccc(N4CCOCC4)cc3)ccc2c1`, for which the Potency entry was “inactive”.

`CCN1CCCC1CNC(=O)c1ccc2c(c1)NC(=O)/C(=C\c1ccc(OC)c(OC)c1)S2` (centres undefined): the Potency is 31.6 µM (active). The same measure for `CC(C)Cc1cc(C(=O)N2CCC(N3CCC(C(=O)N4CCCC4)CC3)CC2)[nH]n1`: “inactive”; for `CCN(CC)S(=O)(=O)c1ccc2c(c1)N(CC(=O)NCCCN1CCN(c3cc(Cl)ccc3C)CC1)C(=O)CO2`: 31.6 µM (active).

As for `O=C(Oc1cc2oc(=O)cc(-c3ccccc3)c2cc1Cl)C1CCCCC1`, the Potency entry was “inactive”. Consider `COc1ccc(/C=C/c2nc(C#N)c(N3CCCCC3)o2)cc1OC`, for which the Potency entry was “inactive”. Consider `Cc1cc(N2CCOCC2)ccc1/C=C1/SC(=O)NC1=O`, for which the Potency result was “inactive”. The same measure for `COc1ccc(C2=Nc3nc(-c4ccccc4)cn3C(c3ccc(OC)cc3)C2)cc1` (centres undefined): “inactive”. On to `O=C1N[C@@H](Cc2c[nH]c3ccccc23)COC(=O)[C@@H](Cc2ccc(F)cc2)C/C=C\C[C@H]1CC(=O)N(CCO)Cc1ccccc1`, for which the Potency was 35.5 µM (active). With `CCS(=O)(=O)c1ncc(Cl)c(C(=O)Nc2ccccc2OC)n1`, the Potency was 35.5 µM (active). Take `CCN1CCC(O)(/C=C/c2ccc(C)cc2)C(C(=O)/C=C/c2ccc(C)cc2)C1` (centres undefined): the Potency was 31.6 µM (active).

For `COc1cccc2sc3ccc(NCc4ccc5c(c4)OCO5)cc3c(=O)c12`, the Potency result was “inactive”. For `Cc1cccc(C)c1OCCn1c(C2CC(=O)N(Cc3ccc(F)cc3)C2)nc2ccccc21` (centres undefined) the value was 39.8 µM (active). The same measure for `CC(=NNc1nc2ccccc2s1)c1ccncn1`: 10 µM (active). The same measure for `CCCCc1c(-c2ccccc2F)ncn1CCc1ccccc1OC`: 31.6 µM (active); for `Cc1cccc(NC2=NC(=O)/C(=C/c3cccnc3)S2)c1`: “inactive”; for `CCCc1c(C(=O)N/N=C/c2c[nH]c3ccccc23)nnn1-c1nonc1N`: “inactive”.

Regarding `CCCCC(CC)CN1C(=O)/C(=C/c2c[nH]nc2-c2ccccc2)SC1=S` (centres undefined), the Potency was 22.4 µM (active).

Regarding `C=CCS(=O)(=O)c1nc2ccccc2s1`, the Potency was 35.5 µM (active).

Turning to `Cc1cc(C)c2cc(C#N)c(SCC(=O)Nc3cc(C)on3)nc2c1`, the Potency result was “inactive”. The same measure for `Cc1cccn2c(=O)c3cc(C(=O)NC4CCCC4)c(=N)n(CC4CCCO4)c3nc12` (centres undefined): “inactive”; for `CC(NCC(O)COC1CCC(C(C)(C)C)CC1)c1ccccc1` (centres undefined): 35.5 µM (active); for `CN1C(=O)c2ccc(N3CCCC3)cc2C1=O`: “inactive”.

`COc1cc(C(=O)Nc2nc(-c3ccc(Cl)cc3)c(C)s2)ccc1OCC(=O)Nc1ccc(F)cc1`: the Potency was 35.5 µM (active). As for `CNC(=O)COC(=O)c1c2c(nc3ccccc13)CCC2`, the Potency result is “inactive”.
